Measurements as given in the supplement of paper PMC6555819.

Each sequence was assayed on VDR:RXRa (NR concentration 270 nM, RXRa partner concentration 90 nM) (assay: PBM binding z-score (relative to random genomic background probes); higher = stronger binding; sequences stand for … in GC…GCGATTGACAGCGTAGAATGAAGG).
Procedure: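 Protein-binding microarray (Agilent 4x180K custom design, double-stranded 60-nt probes: 5' GC cap, 34-nt variable region, 24-nt constant primer region; full probe sequence given). Purified or IVT nuclear receptor:RXRα heterodimers (3:1 NR:RXRα, mostly 270:90 nM) or homodimers were incubated for 1 h in PBS with 2% milk and no ligand, then detected with Alexa488 antibodies. Fluorescence from o1-orientation probes (~5 replicates averaged) was converted to z-scores against 500 random hg19 background probes. Variable regions are seed direct-repeat (DR0–DR5) sites, all their single-nucleotide variants and half-site ablations.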

Sequence | PBM binding z-score
CCTTACGGGTCACTCCAGGTTATACCATCGGAGT | 4.19
CCTACTGGGTCATCAGGTCATTGATATCAACGTT | 4.24
AGTCAAAGTTAATCTAGGTAACGTAAGATATGCT | -0.0868
CAGCCTAGGTCAGGGCCAGTATAGGAGGAACGTT | 0.31
AGAATGAGGGCACGCTGAGTTGATAGCAGAGTAG | 2.35
CCAACTGGGCCAAGGTCATTGATCAGTCAAAGCA | 3.1
TCTTGTAAATCAAGCAGGTTAAGAAAGCCTGAGT | 0.479
CATCAAAGTTCAAGGTAACGTAACAGAAAGCAGC | 4.01
TCTTGTAGATCAACAGGATGTTAAGAAAGATCGA | 0.149
CTCGAAAGGGCGGTTGAGGTGAGTATACGGATAA | -0.045
GCTGCCAGGTCAGGTTGGTCAGCTAACGGGTACG | 1.03
GCTATTAGTTGCAAGGGCAACCGAATGATTCTCG | 0.134
ATCGAAAGGTCGTGAGGTGAGTATCCAGAAAGGC | 3.39
GATACAGGGTCAGCTAGAGGCCAGACTATGGAAA | 3.23
TCATATAGCTAATACAGGTGAAAGTCGGCATCTA | 0.529
ACAGACAGGTGATGAGGGTAACTCAGGCTATCAT | 0.16
CCTACTGGGCCGAAGGTCATTGATTCCAATGCTC | 2.51
CCTAGGAGGCCAATCTGGGTCACTCAAGGCTTGA | 1.21
GGAGCGAGGGCAAAGTTGATAGCATCTGTCGACG | 0.834
CGTCAAAGTTCAAGGAAACGTAACAGAAAGCAGC | 3.29

Sequence | PBM binding z-score
GCAGCTAGGTCAGGTTGGTCAGCTAACGGGTACG | 0.358
CCGACTGGGGCAATGTTACCATAACGCACAGCCA | -0.586
CGTCCAATGTCAATGCTAGGTCAGTGAAAGCATT | 0.803
CTACCAAGGTGAGCAAGGTCGTTGATTACTATTC | 5.03
ACTATTAGTTGACTTAGGGCAACCGATACGACGC | 0.152
CGAACTAGGTCATTGACAGGACAGCGAATAGTAA | 2.05
CTCGAAAGGTCGTGTTCAGGTGAGTATACCAAAC | 3.35
AGAATGAGGTTATACGTAGAGCAGGGAAGAAAGT | 1.23
TTACCAAGGTGAGCTGAGGTCGTAGATCCAACTC | 3.45
TAGCCTAGGTCATTCAGGGGCCGGTATAGAAAGC | 2.63
TCATATACGTAAAAGGTGAAAGTCGGTGTGGTAA | 1.43
AGAATGAGGGTACCAAAGATCAGGGAAACGCTTG | 0.0257
CCTCGGAGGAAAACAGGAGGTCAGAGCTGCCAGA | 1.28
TCTAGTTGGTCAAAGGTCACAAACTCGAAATGCG | 5.17
CCTAGCAGGCCAGGGTCACGCAAGCATTTCGCTT | 3.95
GGAACGATGGCAAGTTGATAGCAGAGTTTGATGG | -0.469
TCGAGTAGGTTACCAATGGGGCTTTCAGCTTTCT | -0.42
TCTAGTTGGTTAAAGGTCACACACTCGAAATGCG | 4.86
CGTCCAAGGTCAAAGGTCAGTGCAGAGATGACGG | 6.57
ACTAGTTGGTCAGCTGAGTTCACACACAATTCGG | 4.81
